Results filed as inconclusive are left out. Calls of active or inactive are those of the source. The calls were made as follows, unless noted: active = hit-call score of the fitted dose curve at least 0.9, where 1 is the maximum; inactive = score below 0.9.
How the values were obtained:
[1] = CCTE_Shafer_MEA_acute_spike_number: CCTE's Neural Acute Assay for Total Number of Spikes, Shafer Lab (AID 2284008)
Summary of the method: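 Cortical neurons from rat, matured to DIV 13 or 15 on microelectrode arrays, are recorded at 37 C before and during 40-min exposure to 0.03-40 uM compound. Wells need >/= 10 active electrodes.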

[2] = CCTE_Shafer_MEA_acute_firing_rate_mean: CCTE's Neural Acute Assay for Mean Firing Rate, Shafer Lab (AID 2284009);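 also: analyzed for loss of signal so actives lower firing rate relative to DMSO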
Summary of the method: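 Spontaneous spiking of primary rat cortical networks, DIV 13/15, 37 C. Compound 0.03-40 uM, n ≥3 wells; 40 min baseline vs 40 min treated. Endpoint fitted in loss-of-signal direction against DMSO.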

[3] = CCTE_Harrill_HTTr_CellCount_MCF7: CCTE's Cell Proliferation Assessment for the High-Throughput Transcriptomics (HTTr) Platform, Harrill Lab (AID 2284012; active = hit-call score of the fitted dose curve at least 0.9, where 1 is the maximum;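 also: count of Hoechst-stained nuclei per well by high-content imaging in MCF-7 cells; cells exposed to compound for six hours; intended direction is loss of nuclei count meaning fewer cells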)
Summary of the method: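 For this full-screen endpoint, MCF-7 cultures received eight compound dilutions for six hours. Well nuclei counts from Hoechst imaging were analyzed relative to DMSO.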

[4] = CCTE_Shafer_MEA_acute_burst_number: CCTE's Neural Acute Assay for Single-Electrode Bursts, Shafer Lab (AID 2284013)
Summary of the method: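 Burst totals were derived with adaptive spike detection (8x rms threshold) on filtered signals from rat cortical cultures; change relative to pre-treatment baseline after 40-min compound exposure (0.03-40 uM) was fitted in the negative direction against DMSO.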

[5] = CCTE_Shafer_MEA_acute_burst_duration_mean: CCTE's Neural Acute Assay for Mean Burst Duration, Shafer Lab (AID 2284014);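 also: hits are decreases in mean burst duration relative to DMSO controls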
Summary of the method: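 Acute exposure of mature rat cortical networks (DIV 13 or 15) grown on microelectrode arrays to 0.03-40 uM compound. Mean burst duration compared with the 40-min pre-dose baseline over a 40-min post-dose recording at 37 C.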

[6] = CCTE_Shafer_MEA_acute_per_burst_spike_number_mean: CCTE's Neural Acute Assay for Average Number of Spikes Per Burst, Shafer Lab (AID 2284015);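 also: hits are decreases in mean spikes per burst versus baseline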
Summary of the method: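 Rat primary cortical neurons on 48-well MEAs (DIV 13 or 15) were treated with 0.03-40 uM compound at 37 C. Mean spikes per burst over 40 min were recorded before and after exposure and expressed as percent change from baseline, relative to DMSO.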

[7] = CCTE_Shafer_MEA_acute_interburst_interval_mean: CCTE's Neural Acute Assay for Mean Interburst Interval, Shafer Lab (AID 2284016);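 also: percent change of mean interburst interval versus each well's own pre-dose baseline; curves fitted for decrease in interburst interval relative to DMSO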
Summary of the method: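 Rat primary cortical neurons on 48-well MEAs at DIV 13 or 15 were exposed acutely to 0.03-40 uM. Spikes detected at 8x rms noise, 37 C. Mean interburst interval from 40 min recordings expressed as percent change from 40 min pre-treatment baseline.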

[8] = CCTE_Shafer_MEA_acute_burst_percentage_mean: CCTE's Neural Acute Assay for Percentage of Spikes in a Burst, Shafer Lab (AID 2284017)
Summary of the method: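 Primary rat cortical neurons on 48-well MEA plates, treated on DIV 13 or 15 at 0.03-40 uM. Spikes detected at 8x rms noise at 37C; percent change from 40-min baseline to 40-min post-dose recording, fitted versus DMSO.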

[9] = CCTE_Shafer_MEA_acute_burst_percentage_std: CCTE's Neural Acute Assay for Standard Deviation of Burst Percentage, Shafer Lab (AID 2284018);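 also: fitted in the negative direction so actives lower burst percentage SD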
Summary of the method: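 Primary rat cortical neurons on 16-electrode MEA wells were recorded 40 min at baseline (DIV 13 or 15), then 40 min after compound (0.03-40 uM), at 37 C. Well value is SD across electrodes of spikes-in-bursts/total spikes; endpoint is percent change, DMSO-referenced.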

[10] = CCTE_Shafer_MEA_acute_per_network_burst_spike_number_mean: CCTE's Neural Acute Assay for Average Number of Spikes in a Network Burst, Shafer Lab (AID 2284019);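 also: curve fitted for loss of signal so actives reduce spikes per network burst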
Summary of the method: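 Acute exposure of rat primary cortical networks (DIV 13/15) on MEAs; adaptive spike detection at 8x rms noise, 37 C. Percent change in spikes per network burst after 40 min with compound (0.03-40 uM), negative direction vs DMSO.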

[11] = CCTE_Shafer_MEA_acute_per_network_burst_spike_number_std: CCTE's Neural Acute Assay for Standard Deviation of Number of Spikes in a Network Burst, Shafer Lab (AID 2284020);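 also: fitted for decrease in spike-number SD versus DMSO so actives lower it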
Summary of the method: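 Acute MEA exposure, rat cortical neurons, 0.03-40 uM. Per-well % change versus own baseline; DMSO as negative control.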

[12] = CCTE_Shafer_MEA_acute_per_network_burst_electrodes_number_mean: CCTE's Neural Acute Assay for Mean Number of Electrodes in a Network Burst, Shafer Lab (AID 2284021);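 also: curves fitted for decreases only so hits reduce electrodes per burst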
Summary of the method: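 Cultures of rat cortex neurons were exposed on DIV 13 or 15 to compounds at 0.03-40 uM in at least three wells each. Activity over 40 min before and 40 min after exposure at 37 C gave the percent change in electrodes per network burst.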

[13] = CCTE_Shafer_MEA_acute_network_burst_percentage: CCTE's Neural Acute Assay for Percentage of Network Bursts, Shafer Lab (AID 2284022);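 also: curves fitted for loss so actives lower network burst percentage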
Summary of the method: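 Cortical neurons from rat were grown over microelectrode arrays and used on day 13 or 15 in vitro. Wells with at least 10 active electrodes received test chemical at 0.03-40 uM. Activity during 40 min of exposure was compared with the preceding 40-min baseline.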

[14] = CCTE_Shafer_MEA_acute_cross_correlation_area: CCTE's Neural Acute Assay for Area of Cross Correlation, Shafer Lab (AID 2284024);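 also: area under pooled inter-electrode spike cross-correlation near zero lag as percent change from own baseline; curves fitted for loss of cross-correlation area so actives lower synchrony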
Summary of the method: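 Acute exposure of mature rat cortical networks (day 13 or 15 post-plating) to 0.03-40 uM compound. Spontaneous spiking on MEA, 40 min pre- and post-dose at 37 C.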

[15] = CCTE_Shafer_MEA_acute_cross_correlation_HWHM: CCTE's Neural Acute Assay for Cross Correlation at Half Width at Half Maximum, Shafer Lab (AID 2284026);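 also: spontaneous network firing of rat primary cortical neurons on multiwell microelectrode arrays; percent change per well from pre-dose baseline in spike cross-correlogram half width; hits are a decrease in cross-correlogram half width relative to DMSO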
Summary of the method: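 Primary cortex (rat), MEA, DIV 13/15; compound 0.03-40 uM; 40 min pre + 40 min post at 37 C; spike threshold 8x rms; wells need ≥10 active electrodes; endpoint = % change in cross-correlogram HWHM vs baseline, DMSO negative control.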

[16] = CCTE_Shafer_MEA_acute_synchrony_index: CCTE's Neural Acute Assay for Synchrony, Shafer Lab (AID 2284027);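 also: network synchrony index of spontaneous spiking in primary rat cortical neurons on MEAs; fitted for loss of signal so actives lower synchrony relative to DMSO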
Summary of the method: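 Acute exposure of rat primary cortical neurons (DIV 13 or 15) at 0.03-40 uM. Synchrony index, 40 min before vs after, as % change relative to DMSO control.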

[17] = CCTE_Shafer_MEA_dev_firing_rate_mean: CCTE's Neural Network Formation Assay for Mean Firing Rate, Shafer Lab (AID 2284031)
Summary of the method: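 Extracellular spike frequency, AUC over DIV 5–12 recordings, in rat cortical neuron MEA cultures dosed from plating; loss direction vs DMSO.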

[18] = CCTE_Shafer_MEA_dev_per_burst_spike_percent: CCTE's Neural Network Formation Assay for Percent of Spikes in a Burst, Shafer Lab (AID 2284032);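 also: fitted as a decrease in burst spike percentage below DMSO baseline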
Summary of the method: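 Value is trapezoidal AUC over recordings on days 5, 7, 9 and 12 of the well-mean fraction of spikes falling in single-electrode bursts; rat cortical cultures exposed continuously from plating, treatment renewed DIV 5 and 9, fitted downward against DMSO.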

[19] = CCTE_Shafer_MEA_dev_active_electrodes_number: CCTE's Neural Network Formation Assay for Number of Active Electrodes, Shafer Lab (AID 2284040; active = hit-call score of the fitted dose curve at least 0.9, where 1 is the maximum;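 also: potency for loss of active electrodes versus DMSO so lower counts are hits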)
Summary of the method: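 Developing rat cortical networks on MEAs, exposed DIV 0–12. Value is the AUC of active-electrode counts (≥5 spikes/min) from days 5, 7, 9, 12, relative to DMSO.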

[20] = CCTE_Shafer_MEA_dev_burst_rate: CCTE's Neural Network Formation Assay for Burst Rate, Shafer Lab (AID 2284042)
Summary of the method: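 Primary rat cortical neurons on PEI-coated 48-well MEA plates (laminin added with cells at plating) (16 electrodes/well), exposed from plating to day 12, dosing renewed at DIV 5 and 9. Burst rate averaged over active electrodes, recorded DIV 5, 7, 9, 12, summarized as AUC; loss versus DMSO.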

[21] = CCTE_Shafer_MEA_dev_bursting_electrodes_number: CCTE's Neural Network Formation Assay for Number of Bursting Electrodes, Shafer Lab (AID 2284043; active = hit-call score of the fitted dose curve at least 0.9, where 1 is the maximum;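 also: potency is for loss of bursting electrodes relative to DMSO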)
Summary of the method: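 Counted: electrodes with burst rate ≥1 per 2 min in each well. Cells: primary rat cortex, 1.5 x 10^5/well, on 16-electrode MEA wells. Exposure: DIV 0–12, compound renewed DIV 5 and 9. Recording days 5, 7, 9, 12; AUC vs DMSO baseline.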

[22] = CCTE_Shafer_MEA_dev_per_burst_interspike_interval: CCTE's Neural Network Formation Assay for Burst Interspike Interval, Shafer Lab (AID 2284044);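 also: potency for a decrease of within-burst interspike interval below DMSO level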
Summary of the method: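 Developmental network-formation MEA in primary rat cortical cultures with exposure spanning days 0–12. Within-burst ISI is averaged per well and integrated across recording days by area under the curve, with DMSO as negative control baseline.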

[23] = CCTE_Shafer_MEA_dev_burst_duration_mean: CCTE's Neural Network Formation Assay for Mean Burst Duration, Shafer Lab (AID 2284045)
Summary of the method: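 Network-formation assay in primary rat cortical neurons; treatment spans twelve days of development. Mean burst duration per well is integrated by trapezoidal AUC and fitted in the loss-of-signal direction against DMSO baseline.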

[24] = CCTE_Shafer_MEA_dev_interburst_interval_mean: CCTE's Neural Network Formation Assay for Mean Interburst Interval, Shafer Lab (AID 2284046);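 also: well-mean interburst interval of bursting electrodes as AUC over four recording days; curve fitted for decrease in interburst interval relative to DMSO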
Summary of the method: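 Recordings on days 5, 7, 9 and 12 give well-mean interburst interval across actively bursting electrodes, summarized as area under the curve. Cultures: rat cortical neurons, continuous exposure from day 0, compound renewed at feeds; decrease analyzed versus DMSO.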

[25] = CCTE_Shafer_MEA_dev_inter_network_spike_interval_mean: CCTE's Neural Network Formation Assay for Mean Inter-network Spike Interval, Shafer Lab (AID 2284047)
Summary of the method: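 Primary rat cortical neurons on 16-electrode MEA wells, exposed from plating day 0 through DIV 12, compound renewed at DIV 5 and 9 media changes. Mean interval between network-spike peaks recorded DIV 5, 7, 9, 12; collapsed as trapezoidal AUC, fitted downward versus DMSO.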

[26] = CCTE_Shafer_MEA_dev_network_spike_number: CCTE's Neural Network Formation Assay for Number of Network Spikes, Shafer Lab (AID 2284048);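 also: synchronized bursts across electrodes counted on days 5 7 9 12 and integrated as AUC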
Summary of the method: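 Extracellular recordings from 16-electrode wells track network formation in rat cortical cultures under continuous treatment from plating. The endpoint is network spike number, expressed as AUC across DIV 5–12 relative to DMSO vehicle.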

[27] = CCTE_Shafer_MEA_dev_network_spike_peak: CCTE's Neural Network Formation Assay for Mean Number of Electrodes in Network Spike, Shafer Lab (AID 2284049);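 also: fitted for loss of signal meaning fewer electrodes in network spikes than DMSO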
Summary of the method: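 Continuous 12-day exposure of rat cortical cultures, starting at plating, on MEA plates. Endpoint: electrodes participating in network-spike peaks, AUC across DIV 5–12, DMSO as negative control.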

[28] = CCTE_Shafer_MEA_dev_spike_duration_mean: CCTE's Neural Network Formation Assay for Mean Spike Duration, Shafer Lab (AID 2284051);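 also: mean network spike duration pooled as area under curve over DIV 5 to 12 recordings; potency for a decrease in mean network spike duration versus DMSO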
Summary of the method: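 Primary rat cortical neurons on 16-electrode MEA wells (PEI-coated, laminin in plating drop), exposed from plating through DIV 12 with compound renewed at DIV 5 and 9. Mean network-spike duration recorded DIV 5, 7, 9, 12; trapezoidal AUC across days, DMSO baseline.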

[29] = CCTE_Shafer_MEA_dev_network_spike_duration_std: CCTE's Neural Network Formation Assay for Standard Deviation of Network Spike Duration, Shafer Lab (AID 2284052);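 also: area under curve of spike duration SD across recording days 5 to 12; hits are decreases in network spike duration SD versus DMSO vehicle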
Summary of the method: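 Primary rat cortical neurons on PEI-coated 16-electrode MEA wells, exposed from plating day 0 through day 12 with compound renewed at DIV 5 and 9. Network spike duration SD recorded on days 5, 7, 9, 12, collapsed as trapezoidal AUC; loss-of-signal fit versus DMSO.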

[30] = CCTE_Shafer_MEA_dev_per_network_spike_spike_number_mean: CCTE's Neural Network Formation Assay for Mean Number of Spikes in a Network Spike, Shafer Lab (AID 2284053)
Summary of the method: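 Primary rat cortical neurons on 48-well, 16-electrode MEA plates were exposed from plating to DIV 12, with dosing renewed on DIV 5 and 9. Spikes per network spike (0.05 s peak window) were recorded on DIV 5, 7, 9 and 12 and collapsed as trapezoidal AUC versus DMSO.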

[31] = CCTE_Shafer_MEA_dev_per_network_spike_spike_percent: CCTE's Neural Network Formation Assay for Percent of Spikes in a Network Spike, Shafer Lab (AID 2284054)
Summary of the method: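 Developing networks of rat cortical neurons are dosed at day 0 and recorded extracellularly four times up to day 12. The endpoint is the area under the curve of percent spikes in network spikes, fitted in the negative direction relative to DMSO.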

[32] = CCTE_Shafer_MEA_dev_LDH: CCTE's Lactate Dehydrogenase Assay for Cytotoxicity in the Neural Network Formation Assay, Shafer Lab (AID 2284068; active = hit-call score of the fitted dose curve at least 0.9, where 1 is the maximum;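 also: exposure for twelve days from plating with re-dosing on DIV 5 and 9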)
Summary of the method: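 Primary rat cortical neurons were plated on PEI/laminin MEA plates and exposed from day 0 for twelve days, with compound renewed at DIV 5 and 9. Cytotoxicity was determined by spectrophotometric LDH assay relative to DMSO.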

[33] = CCTE_Shafer_MEA_acute_LDH: CCTE's Lactate Dehydrogenase Assay for Cytotoxicity in the Neural Acute Assay, Shafer Lab (AID 2284086; active = hit-call score of the fitted dose curve at least 0.9, where 1 is the maximum;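 also: active means LDH release rises above DMSO vehicle level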)
Summary of the method: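 Cytotoxicity readout: spectrophotometric LDH activity in supernatant of rat primary cortical neurons, post-plating day 13 or 15, sampled after 40 min compound exposure; signal gain relative to DMSO baseline.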

Measured: AC50

O=C1CC2(CCCC2)CC(=O)N1CCCCN1CCN(c2ncccn2)CC1
active: [10] 1.01 µM | [12] 2.98 µM | [18] 15 µM | [19] 9.97 µM | [21] 15 µM | [22] 2.98 µM | [27] 15 µM | [28] 15 µM | [30] 21.6 µM
inactive: [1] | [2] | [3] | [4] | [5] | [6] | [7] | [8] | [9] | [11] | [13] | [14] | [15] | [16] | [17] | [20] | [23] | [24] | [25] | [26] | [29] | [31] | [32] | [33]
